For seven compounds, outcome and AC50 results are on record in PubChem BioAssay (EPA / NIEHS).

The AC50 is the concentration at which the activity in the assay is half-maximal.

Structures are written as SMILES. Results filed as inconclusive are left out. Activity calls are given as the source filed them. How the source made its calls, unless noted: active means hit-call score of the fitted dose curve at least 0.9, where 1 is the maximum; inactive means score below 0.9.

A short description of assay [1]: ACEA_ER_80hr: ACEA Biosciences xCELLigence Real-Time Cell Analysis on Estrogen Receptor Agonism for Proliferation (AID 2282667; active means hit-call score of the fitted dose curve at least 0.9, where 1 is the maximum). The following applies: T47D proliferation, impedance (xCELLigence), 80 h. In outline:
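Real-time electrical impedance tracked growth of the human breast line T47D, with the 80 h post-dosing value used. Dosing spanned eight 1:4 steps down from a 100 uM final top concentration, run in duplicate.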

The nature of assay [2]: ATG_CRE_CIS: Attagene CIS-FACTORIAL HepG2 Assay for human cAMP Responsive Element (CRE) binding protein 3 (AID 2282926). The conditions noted are these: HepG2 CRE cis-reporter, Attagene multiplexed mRNA; actives raise or lower the signal. In outline:
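Assay format: transient reporter transfection of HepG2, 24 h treatment, total RNA isolation with DNase I step. Reporter abundance read by fluorescence after PCR and capillary separation; DMSO-normalised gain or loss fitting.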

Assay [3] concerns the target CCAAT/enhancer-binding protein beta (Homo sapiens) (UniProt P17676). The experiment in a line: ATG_C_EBP_CIS: Attagene CIS-FACTORIAL HepG2 Assay for human CCAAT/Enhancer Binding Protein (C/EBP) beta (AID 2282927). The following applies: HepG2 Attagene cis-factorial transcription factor reporter; actives raise or lower the signal. The method, boiled down:
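HepG2, transient MRTU transfection, 24 h treatment. RT-PCR plus CE fluorescence; DMSO negative control, bidirectional fit.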

A short description of assay [4]: ATG_CMV_CIS: Attagene CIS-FACTORIAL HepG2 Assay for human CMV (Internal Marker) (AID 2282928).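 Further: endpoint acts as a background internal control marker rather than a target.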 The following applies: HepG2 CMV promoter reporter, transcription factor profiling; actives raise or lower the signal. In outline: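 Reporter transcripts from transfected HepG2 cells are isolated after 24 h of chemical dosing, reverse-transcribed and amplified. Fragments labeled with 6-FAM are cut with HpaI and quantified by capillary electrophoresis; DMSO defines baseline.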

Assay [5] is described as follows: ATG_DR4_LXR_CIS: Attagene CIS-FACTORIAL HepG2 Assay for human Liver X Receptor (LXR), DR4 submotif (AID 2282929). The following applies: HepG2 Attagene DR4 cis-reporter, mRNA transcription; actives raise or lower the signal. In outline: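 Fluorescence intensity of labelled reporter cDNA fragments, separated by capillary electrophoresis, gives the signal. HepG2 cells bearing cis-regulated reporter constructs were treated 24 h; activity fitted bidirectionally relative to DMSO negative control.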

The target in assay [6] is Aryl hydrocarbon receptor (Homo sapiens) (UniProt P35869). The experiment in a line: ATG_Ahr_CIS: Attagene CIS-FACTORIAL HepG2 Assay for human Aryl Hydrocarbon Receptor (Ahr) (AID 2282930). The conditions noted are these: HepG2 AhR cis-factorial reporter transcription; actives raise or lower the signal. In outline:
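Endogenous factor activity is tracked through cis-promoter reporter units transfected into HepG2 cells. Transcript levels at 24 h are read by fluorescent RT-PCR and capillary electrophoresis, with activity in either direction scored relative to DMSO.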

Assay [7] is described as follows: ATG_AP_1_CIS: Attagene CIS-FACTORIAL HepG2 Assay for human Activator Protein 1 (AP-1) (AID 2282931). The conditions noted are these: HepG2 Attagene cis-factorial AP-1 reporter mRNA; actives raise or lower the signal. In outline: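 Multiplexed HepG2 reporter assay, 24 h dosing. mRNA induction detected by RT-PCR plus capillary electrophoresis. Activity fitted in both directions against DMSO.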

Assay [8] can be described thus: ATG_AP_2_CIS: Attagene CIS-FACTORIAL HepG2 Assay for human Activator Protein 2 (AP-2) (AID 2282932). The following applies: HepG2 AP-2 cis-reporter, Attagene transcription factor profiling; actives raise or lower the signal. The method, boiled down: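 Read-out: fluorescent reporter mRNA via RT-PCR and capillary electrophoresis, 24 h post-dose in transiently transfected HepG2. Endogenous factors drive cis-promoter reporters; gain or loss of signal fitted bidirectionally against DMSO.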

Assay [9] can be described thus: ATG_BRE_CIS: Attagene CIS-FACTORIAL HepG2 Assay for human Bone Morphogenetic Protein (BMP) Response Element (BRE) (AID 2282933). The following applies: HepG2 BMP response element reporter, Attagene transcription factor profiling; actives raise or lower the signal. The method, boiled down: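 Endogenous transcription factor activity at a BMP response element was monitored in transfected HepG2 cells 24 h after dosing. Fluorescent RT-PCR products were resolved by capillary electrophoresis, and activity was fitted in both directions versus DMSO.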

Assay [10] concerns the target Retinoic acid receptor alpha (Homo sapiens) (UniProt P10276). Briefly: ATG_DR5_RAR_CIS: Attagene CIS-FACTORIAL HepG2 Assay for human Retinoic Acid Receptor Alpha (RARE), DR5 submotif (AID 2282934). The conditions noted are these: HepG2 Attagene cis-factorial RARE DR5 reporter, mRNA; actives raise or lower the signal. In outline: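 After 24 h of chemical exposure, transiently transfected HepG2 cells were lysed for total RNA; the DR5-regulated reporter transcript was quantified via RT-PCR and capillary electrophoresis, with activity fitted bidirectionally against DMSO.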

The target of assay [11] is Transcription factor E2F1 (Homo sapiens) (UniProt Q01094). Briefly: ATG_E2F_CIS: Attagene CIS-FACTORIAL HepG2 Assay for human E2F Transcription Factor 1 (AID 2282935). The following applies: HepG2 Attagene cis-reporter, E2F reporter RNA transcripts; actives raise or lower the signal. The method, boiled down: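 Transient MRTU transfection of HepG2; 24 h compound exposure; RNA → oligo(dT) RT → PCR → FAM label → HpaI cut → CE fluorescence. Gain/loss of signal fit against DMSO.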

A short description of assay [12]: ATG_E_Box_CIS: Attagene CIS-FACTORIAL HepG2 Assay for human Enhancer Box (E-box) (AID 2282936). The following applies: HepG2 E-box cis-reporter transcription, actives raise or lower the signal. The method, boiled down:
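Transiently transfected HepG2, endogenous TF-driven reporters, 24 h dosing. Readout: RT-PCR plus capillary electrophoresis of fluorescent reporter fragments. Gain or loss of signal fitted bidirectionally against DMSO baseline.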

Assay [13] in a line: ATG_M_61_CIS: Attagene CIS-FACTORIAL HepG2 Assay for M61 Transcription Factor (Internal Marker) (AID 2282937). The conditions noted are these: HepG2 Attagene CIS-FACTORIAL M61 internal marker reporter; actives raise or lower the signal. The method, boiled down: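 Endogenous transcription factor activity in HepG2 is read through transiently transfected cis-element reporter units. After 24 h dosing, RNA undergoes reverse transcription, PCR and primer extension with 6-FAM before capillary electrophoresis; DMSO-referenced bidirectional fit.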

Assay [14] can be described thus: ATG_EGR_CIS: Attagene CIS-FACTORIAL HepG2 Assay for human Early Growth Response 1 (EGR1) (AID 2282938). The conditions noted are these: HepG2 Attagene CIS-FACTORIAL EGR reporter mRNA; actives raise or lower the signal. In outline:
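Activity is taken as induction or loss of reporter mRNA versus DMSO, fitted bidirectionally. Transcripts from cis-regulated reporter units in transiently transfected HepG2 were measured after 24 h by RT-PCR with capillary electrophoresis.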

Assay [15] in a line: ATG_M_19_CIS: Attagene CIS-FACTORIAL HepG2 Assay for M19 Transcription Factor (Internal Marker) (AID 2282939). The conditions noted are these: HepG2 Attagene CIS-FACTORIAL M19 internal marker reporter; actives raise or lower the signal. In outline: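 Background-control endpoint from a multiplexed HepG2 reporter panel. Cells carrying cis-regulated reporter constructs are treated 24 h, then reporter transcripts are amplified, fluorescently labelled and sized by capillary electrophoresis. DMSO defines baseline.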

A short description of assay [16]: ATG_ERE_CIS: Attagene CIS-FACTORIAL HepG2 Assay for Estrogen Response Element (ERE) (AID 2282940). The following applies: HepG2 ERE cis-reporter, Attagene RNA transcript; actives raise or lower the signal. The method, boiled down: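 Cells used were human hepatoma HepG2, transfected with multiple reporter transcription units under cis-regulatory promoters. Reporter mRNA, read 24 h post-dosing via fluorescent RT-PCR products on capillary electrophoresis, was fitted bidirectionally relative to DMSO.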

Assay [17] in a line: ATG_Ets_CIS: Attagene CIS-FACTORIAL HepG2 Assay for human Erythroblast Transformation Specific (ETS) (AID 2282941). The following applies: HepG2 ETS cis-reporter transcription, actives raise or lower the signal. In outline:
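Bidirectional fit versus DMSO of reporter mRNA signal, detected by RT-PCR and capillary electrophoresis in HepG2 cells transiently transfected with cis-element reporters and dosed 24 h.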

Assay [18] deals with Hepatocyte nuclear factor 3-beta (Homo sapiens) (UniProt Q9Y261). The experiment in a line: ATG_FoxA2_CIS: Attagene CIS-FACTORIAL HepG2 Assay for human Forkhead box A2 (FOXA2) (AID 2282942). The conditions noted are these: HepG2 cis-reporter transcription factor activity, 24 h; actives raise or lower the signal. In outline: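 Reporter transcript induction is measured by fluorescence after capillary electrophoresis of RT-PCR products from HepG2 cells exposed 24 h. Cis-regulated reporter units report endogenous factor activity; curves fitted both directions against DMSO.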

Assay [19] is described as follows: ATG_FoxO_CIS: Attagene CIS-FACTORIAL HepG2 Assay for human Forkhead box O (FoxO) (AID 2282943). The conditions noted are these: HepG2 Attagene cis-reporter, FoxO element, mRNA; actives raise or lower the signal. The method, boiled down:
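Transfected HepG2 reporter cells exposed to test chemical for 24 h; reporter RNA measured by reverse transcription, PCR and fluorescent capillary electrophoresis; curves fitted for increases and decreases against DMSO.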

The nature of assay [20]: ATG_GATA_CIS: Attagene CIS-FACTORIAL HepG2 Assay for human GATA Binding Protein (AID 2282944). The following applies: HepG2 GATA cis-element reporter, Attagene multiplex mRNA; actives raise or lower the signal. In outline:
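Endogenous transcription factor activity was captured through cis-promoter-driven reporters in transfected HepG2 cells. After 24 h exposure, reporter transcripts were quantified by RT-PCR with fluorescent capillary electrophoresis, and responses fitted both directions against DMSO.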

Chain of Aryl hydrocarbon receptor (Homo sapiens) (P35869 whole entry, looked up): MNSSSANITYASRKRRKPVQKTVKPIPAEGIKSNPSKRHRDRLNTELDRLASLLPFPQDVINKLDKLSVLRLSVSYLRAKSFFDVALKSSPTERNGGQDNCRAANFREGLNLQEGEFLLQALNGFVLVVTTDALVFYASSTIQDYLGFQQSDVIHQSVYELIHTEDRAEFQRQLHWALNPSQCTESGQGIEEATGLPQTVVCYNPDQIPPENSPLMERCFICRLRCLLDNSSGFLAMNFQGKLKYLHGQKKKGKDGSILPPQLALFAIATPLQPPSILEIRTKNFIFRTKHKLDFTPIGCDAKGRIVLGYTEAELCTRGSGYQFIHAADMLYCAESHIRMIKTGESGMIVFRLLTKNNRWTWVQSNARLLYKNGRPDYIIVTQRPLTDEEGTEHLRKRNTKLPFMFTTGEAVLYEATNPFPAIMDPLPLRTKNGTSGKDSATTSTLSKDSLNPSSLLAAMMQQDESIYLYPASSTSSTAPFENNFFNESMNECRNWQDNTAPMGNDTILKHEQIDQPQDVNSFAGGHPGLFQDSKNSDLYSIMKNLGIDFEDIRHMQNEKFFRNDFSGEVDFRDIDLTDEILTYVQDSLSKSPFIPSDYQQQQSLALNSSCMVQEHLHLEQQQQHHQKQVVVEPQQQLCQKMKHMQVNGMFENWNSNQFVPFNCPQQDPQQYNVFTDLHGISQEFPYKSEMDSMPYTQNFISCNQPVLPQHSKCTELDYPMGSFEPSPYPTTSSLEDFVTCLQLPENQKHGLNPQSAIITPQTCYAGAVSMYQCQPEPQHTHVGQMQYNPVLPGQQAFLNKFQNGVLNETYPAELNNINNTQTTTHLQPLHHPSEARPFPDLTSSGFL
Chain of CCAAT/enhancer-binding protein beta (Homo sapiens) (P17676 whole entry, looked up): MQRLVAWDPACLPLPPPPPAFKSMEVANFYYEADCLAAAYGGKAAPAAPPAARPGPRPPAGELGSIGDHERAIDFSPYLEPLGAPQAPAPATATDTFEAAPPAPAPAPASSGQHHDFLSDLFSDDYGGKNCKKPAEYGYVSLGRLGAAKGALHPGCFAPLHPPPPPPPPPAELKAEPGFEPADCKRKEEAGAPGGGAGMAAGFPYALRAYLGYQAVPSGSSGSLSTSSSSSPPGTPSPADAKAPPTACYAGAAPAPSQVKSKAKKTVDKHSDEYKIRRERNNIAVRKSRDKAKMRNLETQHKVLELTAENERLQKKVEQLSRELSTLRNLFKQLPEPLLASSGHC
Chain of Transcription factor E2F1 (Homo sapiens) (Q01094 whole entry, looked up): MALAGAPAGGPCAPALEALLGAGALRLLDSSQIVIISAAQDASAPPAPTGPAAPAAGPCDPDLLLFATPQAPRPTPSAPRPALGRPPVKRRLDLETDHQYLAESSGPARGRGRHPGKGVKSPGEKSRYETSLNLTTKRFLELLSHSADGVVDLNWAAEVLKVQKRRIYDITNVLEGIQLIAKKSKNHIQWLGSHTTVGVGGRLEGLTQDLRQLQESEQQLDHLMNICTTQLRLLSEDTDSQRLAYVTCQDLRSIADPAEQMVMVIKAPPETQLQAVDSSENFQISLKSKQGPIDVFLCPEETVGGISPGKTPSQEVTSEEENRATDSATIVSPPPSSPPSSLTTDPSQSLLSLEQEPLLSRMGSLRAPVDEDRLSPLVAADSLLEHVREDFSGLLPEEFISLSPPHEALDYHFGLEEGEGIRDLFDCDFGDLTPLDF
Chain of Hepatocyte nuclear factor 3-beta (Homo sapiens) (Q9Y261 whole entry, looked up): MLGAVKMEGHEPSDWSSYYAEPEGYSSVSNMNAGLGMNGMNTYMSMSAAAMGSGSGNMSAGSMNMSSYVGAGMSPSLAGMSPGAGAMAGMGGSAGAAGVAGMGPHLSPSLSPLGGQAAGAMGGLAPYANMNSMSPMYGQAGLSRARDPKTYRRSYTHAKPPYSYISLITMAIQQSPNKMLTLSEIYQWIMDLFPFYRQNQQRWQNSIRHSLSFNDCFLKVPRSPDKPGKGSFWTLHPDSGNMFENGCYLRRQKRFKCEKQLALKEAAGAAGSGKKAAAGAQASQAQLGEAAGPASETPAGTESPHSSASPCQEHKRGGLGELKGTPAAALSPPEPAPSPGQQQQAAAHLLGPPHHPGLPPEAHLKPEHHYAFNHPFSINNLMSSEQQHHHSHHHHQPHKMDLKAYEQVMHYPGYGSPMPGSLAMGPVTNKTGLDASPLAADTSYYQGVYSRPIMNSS
Chain of Retinoic acid receptor alpha (Homo sapiens) (P10276 whole entry, looked up): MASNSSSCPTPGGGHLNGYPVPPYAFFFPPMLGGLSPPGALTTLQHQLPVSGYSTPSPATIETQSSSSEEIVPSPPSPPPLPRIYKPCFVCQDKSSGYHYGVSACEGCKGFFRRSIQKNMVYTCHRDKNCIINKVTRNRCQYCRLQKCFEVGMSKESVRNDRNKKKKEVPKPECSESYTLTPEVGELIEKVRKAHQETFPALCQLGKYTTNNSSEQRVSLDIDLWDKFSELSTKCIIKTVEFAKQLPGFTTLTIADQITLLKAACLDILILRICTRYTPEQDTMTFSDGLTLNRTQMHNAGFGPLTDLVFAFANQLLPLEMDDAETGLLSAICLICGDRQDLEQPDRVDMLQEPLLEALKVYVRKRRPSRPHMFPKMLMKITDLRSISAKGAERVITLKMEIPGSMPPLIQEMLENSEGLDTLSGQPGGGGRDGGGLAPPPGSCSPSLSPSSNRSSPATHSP

Turning to `CC(C)c1ccc(O)c(C(C)C)c1`, the outcome in assay [1], in assay [2], in assay [3], in [4], in [5] and in [6] was inactive. The compound was called inactive in [7], in [8], in [9], in assay [10], in [11] and in [12]. Moreover, the compound was classed as inactive in assay [13], in assay [14], in assay [15], in assay [17], in assay [18] and in assay [19]. Besides, the result in assay [20] was inactive. For the same compound, the AC50 in assay [16] was 41.2 µM (active).
Turning to `CC(C)C(=O)OCCc1ccccc1`, the call in assay [1], in assay [2], in [3], in assay [4], in [5] and in [6] was inactive. In addition, the compound was called inactive in assay [7], in assay [8], in assay [9], in assay [10], in assay [11] and in assay [12]. In addition, the outcome in [13], in assay [14], in [15], in [16], in assay [17] and in assay [18] was inactive. Besides, the call in assay [19] and in assay [20] was inactive.
Regarding `Cc1cc(=O)[nH]c(=O)[nH]1`, the outcome in assay [1], in [2], in [3], in assay [4], in assay [5] and in assay [6] was inactive. For the same compound, the result in assay [7], in assay [8], in assay [9], in assay [10], in assay [11] and in assay [12] was inactive. In addition, the outcome in assay [13], in assay [14], in [15], in assay [16], in assay [17] and in [18] was inactive. Further, the compound was classed as inactive in assay [19] and in assay [20].
On to `C/C=C/C=C/CCCCCCCO`, for which the outcome in [1], in [2], in assay [3], in assay [4], in assay [6] and in assay [8] was inactive. The outcome in [10], in assay [11], in assay [12], in assay [13], in assay [15] and in assay [16] was inactive. The outcome in [17], in assay [18], in assay [19] and in [20] was inactive. Further, the AC50 in assay [5] was 183 µM (active); in assay [7] it was 127 µM (active); in assay [9], 156 µM (active); in assay [14], 100 µM (active).
As to `C1CCSC1`, the outcome in assay [1], in assay [2], in assay [3], in assay [4], in assay [5] and in [6] was inactive. Moreover, the compound was classed as inactive in assay [7], in assay [8], in assay [9], in assay [10], in assay [11] and in [12]. Besides, the compound was called inactive in assay [13], in [14], in assay [15], in assay [16], in assay [17] and in assay [18]. In addition, the compound was classed as inactive in [19] and in assay [20].
Take `CCCCC(=O)O`: the compound was classed as inactive in assay [1], in [2], in [3], in [4], in assay [5] and in assay [6]. For the same compound, the compound was classed as inactive in assay [7], in [8], in assay [9], in assay [10], in assay [11] and in assay [12]. For the same compound, the compound was classed as inactive in assay [13], in assay [14], in assay [15], in [16], in assay [17] and in assay [18]. Besides, the compound was classed as inactive in assay [19] and in assay [20].
In the case of `CC(C)c1cccc(C(C)C)c1N`, the result in [1], in assay [2], in [3], in assay [4], in assay [5] and in assay [6] was inactive. Moreover, the call in assay [7], in assay [8], in assay [9], in assay [10], in [11] and in assay [12] was inactive. Moreover, the compound was classed as inactive in [13], in [14], in assay [15], in [16], in [17] and in assay [18]. For the same compound, the compound was classed as inactive in assay [19] and in assay [20].
